# Records with an inconclusive call do not appear. Entries that show only a call come without a potency. The source made the active and inactive calls. Unless noted, the call rests on the fitted dose curve; in most records, active means well fitted curve in the direction sought with a large enough effect; inconclusive means small, poorly fitted or top-dose-only effect, or another doubt; inactive means no such curve, though single readings can be large; an effect the other way counts as inactive or inconclusive.
# Tests used:
# [1] = Primary qHTS for small molecule stabilizers of the endoplasmic reticulum resident proteome: Secreted ER Calcium Modulated Protein (SERCaMP) assay (AID 1508630)
# Method in brief: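 The SH-SY5Y reporter protocol was run at 3 concentrations up to 38.3 uM (primary) or 11 concentrations (follow-up): 16 h compound, 100 nM thapsigargin for 4 h, then extracellular luciferase luminescence.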
# [2] = Cytotoxicity counterscreen for inhibitors of SARS-CoV-2 cell entry (AID 1645845; calls by dose curve; further: nearly all actives have a fitted effect of over 50% in size)
# Method in brief: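 After a 15 min room-temperature ATPLite 1step step, luminescence reflected ATP remaining in HEK293-ACE2 cells exposed to compound for 1 h plus 48 h at 37 C, with percent activity set by cell and no-cell controls.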
# [3] = Primary qHTS to identify inhibitors of SARS-CoV-2 cell entry (AID 1645846; calls by dose curve; further: nearly all actives have a fitted effect of over 45% in size); settings: activity change, negative = inhibition: at 57.1 µM (top of the series) unless noted
# Method in brief: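 Data are normalized to wells receiving SARS-CoV-2-S pseudoparticles and those given bald particles. Entry signal was luciferase luminescence in stable hACE2 Expi293F cells, 48 hr post-infection, after 1 hr compound pretreatment.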
# [4] = Primary qHTS for inhibitors of nuclear receptor binding SET domain protein 2 (NSD2) in an isogenic RCH-ACV NSD2 p.E1099K mutant (9B) (AID 1645876); further: nearly all actives have a fitted effect of over 70% in size; further: potency means the concentration at half of the fitted maximal effect
# [5] = biological target: Cytochrome P450 2D6 (Homo sapiens) (UniProt P10635); test: Cytochrome P450 family 2 subfamily D member 6 (CYP2D6) small molecule antagonists: luciferase biochemical (cell-free) qHTS assay (AID 1645840; active means well fitted curve in the direction sought with a large enough effect in the repeat runs; an effect the other way counts as inactive or inconclusive; further: potency means the concentration at half of the fitted maximal effect; nearly all actives have a fitted effect of over 55% in size)
# Method in brief: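 P450-Glo CYP2D6 system: proluciferin substrate converted by enzyme to luciferin, read by luminescence proportional to activity. Enzyme-substrate mix with compound 10 min at room temperature, then NADPH regeneration 1 h before detection reagent.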
# [6] = biological target: Cytochrome P450 2C9 (Homo sapiens) (UniProt P11712); test: Cytochrome P450 family 2 subfamily C member 9 (CYP2C9) small molecule antagonists: luciferase biochemical (cell-free) qHTS assay (AID 1645842; active means well fitted curve in the direction sought with a large enough effect in the repeat runs; an effect the other way counts as inactive or inconclusive; further: nearly all actives have a fitted effect of over 55% in size; further: potency means the concentration at half of the fitted maximal effect)
# Method in brief: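 P450-Glo CYP2C9 system: proluciferin substrate with enzyme in mix containing 0.4% BSA, 10 min at room temperature, then NADPH regeneration solution added and incubated 1 h at 37C. Detection reagent stopped reaction; luminescence read after 20 min as RLU.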
# [7] = Primary qHTS for inhibitors of nuclear receptor binding SET domain protein 2 (NSD2) in an RCH-ACV wild type WT cells (2C) (AID 1645877); further: nearly all actives have a fitted effect of over 70% in size; further: potency means the concentration at half of the fitted maximal effect
# [8] = biological target: Papain (Carica papaya) (UniProt P00784); test: Primary qHTS assay for inhibitors of the protease papain (AID 1645873);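 further: papain turnover of Z-FR-AMC read as the AMC fluorescence gain over 10 min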; further: potency means the concentration at half of the fitted maximal effect
# [9] = biological target: Rap guanine nucleotide exchange factor 3 (Homo sapiens) (UniProt O95398); test: Confirmatory qHTS for antagonist of cAMP-regulated guanine nucleotide exchange factor 3 (EPAC1) (AID 1645880); further: nearly all actives have a fitted effect of over 55% in size
# Method in brief: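 Released BODIPY-GDP fluoresces less than Rap1-bound BODIPY-GDP; the signal is followed at 480/540 nm at 5-min intervals over 30 min, after 5 min at room temperature. Reactions contain 100 nM EPAC1, 250 nM RAP1B-BODIPY-GDP and 50 uM GDP; results are normalized to ATA and DMSO.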
# [10] = biological target: Rap guanine nucleotide exchange factor 3 (Homo sapiens) (UniProt O95398); test: Confirmatory qHTS for agonist of cAMP-regulated guanine nucleotide exchange factor 3 (EPAC1) (AID 1645881);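 further: EPAC1 catalysed release of BODIPY-GDP from Rap1B seen as fluorescence loss; nearly all actives have a fitted effect of over 75% in size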
# [11] = biological target: Rap guanine nucleotide exchange factor 4 (Homo sapiens) (UniProt Q8WZA2); test: Confirmatory qHTS for agonist of cAMP-regulated guanine nucleotide exchange factor 4 (EPAC2) (AID 1645884);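 further: nucleotide exchange releases bodipy-GDP from Rap1 and this lowers its fluorescence; nearly all actives have a fitted effect of over 65% in size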
# [12] = biological target: Rap guanine nucleotide exchange factor 4 (Homo sapiens) (UniProt Q8WZA2); test: Confirmatory qHTS for antagonist of cAMP-regulated guanine nucleotide exchange factor 4 (EPAC2) (AID 1645885); further: nearly all actives have a fitted effect of over 25% in size
# Sequence of Papain (Carica papaya) (P00784 whole entry, looked up): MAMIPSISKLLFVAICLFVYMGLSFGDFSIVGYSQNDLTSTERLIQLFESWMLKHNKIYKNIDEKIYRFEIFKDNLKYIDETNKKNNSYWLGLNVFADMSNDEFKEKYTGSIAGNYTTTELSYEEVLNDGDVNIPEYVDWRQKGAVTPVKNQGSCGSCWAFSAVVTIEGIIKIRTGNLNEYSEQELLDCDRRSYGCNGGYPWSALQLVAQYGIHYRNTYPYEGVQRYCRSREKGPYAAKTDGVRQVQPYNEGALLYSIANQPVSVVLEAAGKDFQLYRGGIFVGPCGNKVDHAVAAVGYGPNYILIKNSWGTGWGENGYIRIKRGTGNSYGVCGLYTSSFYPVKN
# Sequence of Cytochrome P450 2C9 (Homo sapiens) (P11712 whole entry, looked up): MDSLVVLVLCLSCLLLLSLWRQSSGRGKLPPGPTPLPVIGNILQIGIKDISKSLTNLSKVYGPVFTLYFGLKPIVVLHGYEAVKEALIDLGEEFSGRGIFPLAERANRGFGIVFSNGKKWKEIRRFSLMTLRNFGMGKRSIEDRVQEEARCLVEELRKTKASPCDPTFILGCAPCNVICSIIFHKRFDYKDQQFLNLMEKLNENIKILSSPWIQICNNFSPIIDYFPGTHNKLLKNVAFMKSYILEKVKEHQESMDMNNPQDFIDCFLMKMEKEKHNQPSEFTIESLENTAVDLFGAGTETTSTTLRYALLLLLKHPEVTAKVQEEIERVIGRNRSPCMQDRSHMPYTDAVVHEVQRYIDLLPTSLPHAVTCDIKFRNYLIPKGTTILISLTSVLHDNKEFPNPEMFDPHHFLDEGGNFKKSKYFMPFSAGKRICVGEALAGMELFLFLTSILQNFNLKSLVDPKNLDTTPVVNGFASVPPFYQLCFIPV
# Sequence of Cytochrome P450 2D6 (Homo sapiens) (P10635 whole entry, looked up): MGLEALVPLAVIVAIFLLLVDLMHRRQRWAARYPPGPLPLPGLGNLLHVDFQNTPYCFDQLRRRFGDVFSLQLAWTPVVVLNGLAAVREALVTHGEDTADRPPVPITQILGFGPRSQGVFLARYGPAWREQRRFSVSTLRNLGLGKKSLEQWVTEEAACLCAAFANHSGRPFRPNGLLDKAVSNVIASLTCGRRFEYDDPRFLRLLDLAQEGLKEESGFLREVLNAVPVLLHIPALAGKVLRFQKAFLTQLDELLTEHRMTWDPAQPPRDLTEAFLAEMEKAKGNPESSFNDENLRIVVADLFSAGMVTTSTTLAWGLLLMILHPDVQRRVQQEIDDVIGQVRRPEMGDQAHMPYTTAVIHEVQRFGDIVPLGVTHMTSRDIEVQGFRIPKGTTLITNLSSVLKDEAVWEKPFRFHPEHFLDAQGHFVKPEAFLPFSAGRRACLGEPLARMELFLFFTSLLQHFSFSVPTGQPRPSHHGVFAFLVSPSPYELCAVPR
# Sequence of Rap guanine nucleotide exchange factor 3 (Homo sapiens) (O95398 whole entry, looked up): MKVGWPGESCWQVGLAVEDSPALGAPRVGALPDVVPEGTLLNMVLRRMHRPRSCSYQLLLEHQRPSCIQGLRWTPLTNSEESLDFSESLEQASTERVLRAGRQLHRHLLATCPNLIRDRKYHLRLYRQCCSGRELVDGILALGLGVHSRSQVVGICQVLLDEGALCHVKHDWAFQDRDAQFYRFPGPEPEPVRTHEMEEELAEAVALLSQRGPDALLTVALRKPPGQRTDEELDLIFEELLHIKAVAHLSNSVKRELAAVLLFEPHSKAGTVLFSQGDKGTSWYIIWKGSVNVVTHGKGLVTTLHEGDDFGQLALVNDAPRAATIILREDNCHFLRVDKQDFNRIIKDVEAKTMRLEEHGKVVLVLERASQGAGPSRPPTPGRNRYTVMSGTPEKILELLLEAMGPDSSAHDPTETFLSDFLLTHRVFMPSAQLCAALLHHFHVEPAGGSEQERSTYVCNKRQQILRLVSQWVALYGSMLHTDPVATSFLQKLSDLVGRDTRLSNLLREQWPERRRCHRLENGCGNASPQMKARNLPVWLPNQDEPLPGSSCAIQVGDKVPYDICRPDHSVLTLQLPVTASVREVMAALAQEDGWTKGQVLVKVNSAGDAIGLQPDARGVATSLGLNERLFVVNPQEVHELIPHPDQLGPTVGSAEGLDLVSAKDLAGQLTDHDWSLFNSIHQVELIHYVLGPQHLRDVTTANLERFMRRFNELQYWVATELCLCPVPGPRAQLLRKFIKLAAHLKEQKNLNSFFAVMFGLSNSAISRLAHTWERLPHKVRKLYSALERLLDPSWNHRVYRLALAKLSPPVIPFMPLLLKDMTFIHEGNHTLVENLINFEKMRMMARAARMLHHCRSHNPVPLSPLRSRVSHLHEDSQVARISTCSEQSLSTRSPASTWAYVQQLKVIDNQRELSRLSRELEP
# Sequence of Rap guanine nucleotide exchange factor 4 (Homo sapiens) (Q8WZA2 whole entry, looked up): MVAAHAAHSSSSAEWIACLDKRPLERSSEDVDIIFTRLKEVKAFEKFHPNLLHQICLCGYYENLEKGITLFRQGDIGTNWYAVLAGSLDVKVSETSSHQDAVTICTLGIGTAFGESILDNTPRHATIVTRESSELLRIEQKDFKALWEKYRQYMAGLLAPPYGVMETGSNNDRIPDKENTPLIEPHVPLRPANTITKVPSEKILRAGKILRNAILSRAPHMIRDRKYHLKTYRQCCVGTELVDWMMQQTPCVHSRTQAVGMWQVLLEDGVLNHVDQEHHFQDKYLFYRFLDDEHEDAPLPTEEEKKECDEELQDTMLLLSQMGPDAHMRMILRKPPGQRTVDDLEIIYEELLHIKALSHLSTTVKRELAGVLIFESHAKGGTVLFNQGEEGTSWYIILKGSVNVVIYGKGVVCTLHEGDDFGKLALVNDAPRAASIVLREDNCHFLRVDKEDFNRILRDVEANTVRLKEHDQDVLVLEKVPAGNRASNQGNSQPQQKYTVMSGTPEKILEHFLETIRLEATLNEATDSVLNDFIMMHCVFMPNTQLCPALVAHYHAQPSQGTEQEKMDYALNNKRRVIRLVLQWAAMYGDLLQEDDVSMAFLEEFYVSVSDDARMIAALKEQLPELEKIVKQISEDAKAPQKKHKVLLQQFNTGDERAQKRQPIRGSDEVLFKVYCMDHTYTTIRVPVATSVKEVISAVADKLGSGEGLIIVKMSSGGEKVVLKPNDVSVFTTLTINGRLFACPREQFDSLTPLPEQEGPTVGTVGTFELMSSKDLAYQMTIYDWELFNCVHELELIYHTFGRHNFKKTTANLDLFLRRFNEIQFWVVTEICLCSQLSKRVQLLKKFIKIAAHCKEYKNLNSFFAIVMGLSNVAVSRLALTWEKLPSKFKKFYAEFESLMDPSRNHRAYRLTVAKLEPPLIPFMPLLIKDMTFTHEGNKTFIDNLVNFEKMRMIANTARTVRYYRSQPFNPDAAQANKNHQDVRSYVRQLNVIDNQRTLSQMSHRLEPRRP
smiles,measurement,setting,value
CN1[C@H]2CC(O)C[C@H]1[C@H]1O[C@H]12 (stereo not given in full),Potency,[1],inactive
same,Potency,[2],inactive
same,"activity change, negative = inhibition",[3],0.905%
same,Potency,[4],inactive
COc1nn(CSP(=S)(OC)OC)c(=O)s1,Potency,[1],inactive
same,Potency,[5],25.9 µM (active)
same,Potency,[6],5.17 µM (active)
same,Potency,[4],9.69 µM (active)
CC(=O)N(C)c1cccc(-c2ccnc3c(C(=O)c4cccs4)cnn23)c1,Potency,[1],inactive
same,Potency,[6],inactive
same,Potency,[4],inactive
CSCC[C@@H](NC(=O)[C@@H](Cc1ccccc1)NC(=O)CNC(=O)CNC(=O)[C@@H](N)Cc1ccc(O)cc1)C(=O)O,Potency,[1],inactive
same,Potency,[6],inactive
same,Potency,[2],inactive
same,"activity change, negative = inhibition",[3],-0.623%
same,Potency,[4],inactive
same,Potency,[7],inactive
CC1=NN=C(c2ccc(N)cc2)c2cc3c(cc2C1)OCO3,Potency,[1],inactive
same,Potency,[6],7.56 µM (active)
same,Potency,[8],inactive
same,outcome,[9],inactive
same,outcome,[10],inactive
same,outcome,[11],inactive
same,Potency,[12],inactive
CCOC(=O)c1c(C(C#N)=CN)c2ccc(Cl)c(Cl)c2n1C,Potency,[1],inactive
same,Potency,[2],inactive
same,"activity change, negative = inhibition",[3],-10.2%
O=C(N[C@@H](COc1ccc2[nH]c(=O)[nH]c2c1)c1ccccc1)c1cccn(Cc2ccc(F)c(F)c2)c1=O,Potency,[1],inactive
same,Potency,[5],4.25 µM (active)
same,Potency,[6],0.239 µM (active)
same,Potency,[2],inactive
same,Potency,[4],1.63 µM (active)
CCc1c(C(=O)C(N)=O)c2c(OCC(=O)O)cccc2n1Cc1ccccc1,Potency,[1],inactive
same,Potency,[6],inactive
same,Potency,[2],inactive
same,"activity change, negative = inhibition",[3],-66.7%
same,Potency,[4],inactive
same,Potency,[7],inactive
CCN(CC)C(=O)c1ccc(C2=CC3(CCNCC3)Oc3cccc(O)c32)cc1,Potency,[1],inactive
same,Potency,[2],inactive
same,"activity change, negative = inhibition",[3],-22.9%
C[C@](O)(COc1ccc(C#N)cc1)C(=O)Nc1ccc(C#N)c(C(F)(F)F)c1,Potency,[1],inactive
same,Potency,[2],inactive
same,"activity change, negative = inhibition",[3],-12.9%
same,Potency,[4],20.9 µM (active)
O=S(=O)(O)C(F)(F)C(F)(F)C(F)(F)C(F)(F)C(F)(F)C(F)(F)C(F)(F)C(F)(F)F,Potency,[1],inactive
same,Potency,[6],0.564 µM (active)
O=C(Nc1ccncc1)C(=O)c1cn(Cc2ccc(Cl)cc2)c2ccccc12,Potency,[1],inactive
same,Potency,[6],0.301 µM (active)
same,Potency,[2],inactive
same,"activity change, negative = inhibition",[3],-75.6%
same,Potency,[4],0.263 µM (active)
Cc1c(C(=O)Nc2cccc(C(F)(F)F)c2)cc(-c2ccccc2)n1CCCN1CCOCC1,Potency,[1],inactive
same,Potency,[6],4.77 µM (active)
same,Potency,[2],inactive
same,Potency,[4],20.9 µM (active)
same,Potency,[7],23.5 µM (active)
COc1ccc(C(=O)c2c(C)n(CCN3CCOCC3)c3cc(I)ccc23)cc1,Potency,[1],inactive
same,Potency,[2],inactive
same,"activity change, negative = inhibition",[3],-80.5%
same,Potency,[4],18.6 µM (active)
same,Potency,[7],14.8 µM (active)
C[C@]12CC[C@H]3[C@@H](CCC4=CC(=O)CC[C@@]43C)[C@H]1CC[C@H]2OC(=O)CCC1CCCC1,Potency,[1],inactive
same,Potency,[2],inactive
same,"activity change, negative = inhibition",[3],-3.52%
same,Potency,[4],inactive
same,Potency,[7],inactive
CC(=O)[C@H]1CCC2C3CC[C@H]4C[C@H](O)CC[C@]4(C)C3CC[C@@]21C (stereo not given in full),Potency,[1],inactive
same,Potency,[8],inactive
O=C(O)[C@@H]1CCN1,Potency,[1],inactive
same,Potency,[8],inactive
Clc1ccccc1C(c1ccccc1)(c1ccccc1)n1cccn1,Potency,[1],inactive
same,Potency,[2],inactive
same,Potency,[4],inactive
same,Potency,[7],inactive
CC[C@@]1(O)C(=O)OCc2c1cc1n(c2=O)Cc2cc3ccccc3nc2-1,Potency,[1],inactive
same,"activity change, negative = inhibition",[3],-94.8%
same,Potency,[8],3.98 µM (active)
same,Potency,[4],0.0148 µM (active)
same,Potency,[7],0.0132 µM (active)
NCCc1c[nH]c2ccc(O)cc12,Potency,[1],inactive
same,Potency,[8],inactive
CCCN(CCC)C1CCc2ccc(O)cc2C1 (stereo not given),Potency,[1],inactive
same,Potency,[8],inactive
C[C@]12CC[C@@H]3[C@@H](CCC4=CC(=O)CC[C@@H]43)[C@@H]1CC[C@@H]2OC(=O)CCc1ccccc1,Potency,[1],inactive
same,Potency,[2],inactive
same,"activity change, negative = inhibition",[3],-12.2%
same,Potency,[4],inactive
same,Potency,[7],inactive
CC(C)[C@H]1C(=O)N[C@H](CO)Cc2c[nH]c3cccc(c23)N1C,Potency,[1],inactive
same,Potency,[3],inactive
NC(N)=NOCCC(N)C(=O)O (stereo not given),Potency,[1],inactive
same,Potency,[8],inactive
NC(CP(=O)(O)O)C(=O)O (stereo not given),Potency,[1],inactive
same,Potency,[8],inactive

# Reference: PubChem BioAssay (NCATS)
